Data published in PubChem BioAssay (NCATS).
Inconclusive results are not listed. Entries that show only a call come without a potency. Some structures have more than one record in an assay (separate samples or runs), and their calls can disagree. Calls of active or inactive are those of the source. Calls follow the shape of the full dose curve.

Assays:
[1] = Primary qHTS for Huh7 cytotoxicity: counterscreen for inhibitors of MERS-S pseudotyped particle cell entry (AID 1479147); settings: outcome: dose series up to 57.1 µM unless noted
[2] = Primary qHTS for inhibitors of MERS-S pseudo-typed particle cell entry (AID 1479149); settings: outcome: dose series up to 57.1 µM unless noted; also: nearly all actives have a fitted effect of over 60% in size
[3] = Primary qHTS for Vero E6 cytotoxicity: counterscreen for inhibitors of SARS-S pseudo-typed particle cell entry (AID 1479150); settings: outcome: dose series up to 57.1 µM unless noted
[4] = Cytotoxicity counterscreen for inhibitors of SARS-CoV-2 cell entry (AID 1645845); settings: outcome: dose series up to 57.1 µM unless noted; also: nearly all actives have a fitted effect of over 50% in size
Method in brief: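 48 h compound treatment (after 1 h preincubation), HEK293-ACE2 cells, 37 C/5% CO2; ATP luminescence endpoint; normalized to cell wells and media blanks.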

[5] = Primary qHTS to identify inhibitors of SARS-CoV-2 cell entry (AID 1645846); settings: SARS-CoV-2 pseudovirus cell entry assay, luminescence; activity change, negative = inhibition: at 57.1 µM (top of the series) unless noted; also: nearly all actives have a fitted effect of over 45% in size; also: potency is read from the fitted curve at half-maximal effect
Method in brief: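 HEK293 cells stably expressing human ACE2, pre-treated 1 h with compound, then infected with MLV particles pseudotyped with Wuhan-Hu-1 spike (C-terminal 19-aa truncation). Luciferase luminescence after 48 h at 37 °C, normalised to spike PP and bald PP.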

SMILES	Potency [1]	Potency [2]	Potency [3]	Potency [4]	activity change, negative = inhibition [5] [%]	Potency [5]
CCC(=O)O[C@@H]1CC(=O)O[C@H](C)C/C=C/C=C/[C@@H](O)[C@H](C)C[C@H](CC=O)[C@H](OC2O[C@H](C)[C@@H](O[C@H]3C[C@@](C)(O)[C@@H](OC(=O)CC)[C@H](C)O3)[C@H](N(C)C)[C@H]2O)[C@H]1OC (some centres not stated)	inactive	inactive	inactive	inactive	-26.3	–
Cc1ccc(Sc2ccccc2N2CCNCC2)c(C)c1	inactive	inactive	inactive	inactive	-7.77	22.4 µM (active)
CCC(=O)OC1(C(=O)CCl)C(C)CC2C3CC(F)C4=CC(=O)C=CC4(C)C3(F)C(O)CC21C (configuration not stated)	inactive	inactive	inactive	inactive	-5.75	–
COC1=C(C(=O)O)N2C(=O)[C@@H](NC(=O)[C@H](N)C3=CCC=CC3)[C@H]2SC1	inactive	inactive	inactive	inactive	-17.7	–
CN1CC(O)c2cc(N=NC(=N)N)c(O)cc21 (configuration not stated)	inactive	inactive	inactive	inactive	-23.2	–
OCCCNc1ccccc1	inactive	inactive	inactive	inactive	-22.3	–
OC[C@H]1O[C@H](O[C@H]2[C@H](O)[C@@H](O)[C@H](O)O[C@@H]2CO)[C@H](O)[C@@H](O)[C@@H]1O	inactive	inactive	inactive	inactive	-20.9	–
C=CCNc1c(O)cc2c(O)c1C[C@@H](C)C[C@H](OC)[C@H](O)[C@@H](C)/C=C(/C)[C@H](OC(N)=O)[C@@H](OC)/C=C\C=C(\C)C(=O)N2	inactive	inactive	inactive	inactive	-94	3.16 µM (active)
C[C@@H]1C[C@H]2[C@@H]3C[C@H](F)C4=CC(=O)C=C[C@]4(C)[C@@]3(Cl)[C@@H](O)C[C@]2(C)[C@H]1C(=O)COC(=O)C(C)(C)C	inactive	inactive	inactive	inactive	1.93	–
COc1ccc(-c2noc(CC(=O)O)c2-c2ccc(OC)cc2)cc1	inactive	inactive	inactive	inactive	-24.5	–
O=C(OC[C@H]1O[C@@H](OC(=O)c2cc(O)c(O)c(O)c2)[C@H](O)[C@@H](OC(=O)c2cc(O)c(O)c(O)c2)[C@@H]1O)c1cc(O)c(O)c(O)c1	inactive	inactive	inactive	inactive	-1.77	–
C/C(=C(/CCO)SSCC1CCCO1)N(C=O)Cc1cnc(C)nc1N (configuration not stated)	inactive	inactive	inactive	inactive	-21.7	–
